The text below walks through data of PubChem BioAssay AID504710 (Sanford-Burnham Center for Chemical Genomics, 2011).

Unmarked numbers belong to inactive results. Calls of active or inactive are those of the source.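 Rule for the calls: active = inhibition reaching about 16% in any single replicate (limit read from the data); inactive = the rest.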

Hexokinase HKDC1 (Homo sapiens), sequence (Q2TB90 whole entry, looked up): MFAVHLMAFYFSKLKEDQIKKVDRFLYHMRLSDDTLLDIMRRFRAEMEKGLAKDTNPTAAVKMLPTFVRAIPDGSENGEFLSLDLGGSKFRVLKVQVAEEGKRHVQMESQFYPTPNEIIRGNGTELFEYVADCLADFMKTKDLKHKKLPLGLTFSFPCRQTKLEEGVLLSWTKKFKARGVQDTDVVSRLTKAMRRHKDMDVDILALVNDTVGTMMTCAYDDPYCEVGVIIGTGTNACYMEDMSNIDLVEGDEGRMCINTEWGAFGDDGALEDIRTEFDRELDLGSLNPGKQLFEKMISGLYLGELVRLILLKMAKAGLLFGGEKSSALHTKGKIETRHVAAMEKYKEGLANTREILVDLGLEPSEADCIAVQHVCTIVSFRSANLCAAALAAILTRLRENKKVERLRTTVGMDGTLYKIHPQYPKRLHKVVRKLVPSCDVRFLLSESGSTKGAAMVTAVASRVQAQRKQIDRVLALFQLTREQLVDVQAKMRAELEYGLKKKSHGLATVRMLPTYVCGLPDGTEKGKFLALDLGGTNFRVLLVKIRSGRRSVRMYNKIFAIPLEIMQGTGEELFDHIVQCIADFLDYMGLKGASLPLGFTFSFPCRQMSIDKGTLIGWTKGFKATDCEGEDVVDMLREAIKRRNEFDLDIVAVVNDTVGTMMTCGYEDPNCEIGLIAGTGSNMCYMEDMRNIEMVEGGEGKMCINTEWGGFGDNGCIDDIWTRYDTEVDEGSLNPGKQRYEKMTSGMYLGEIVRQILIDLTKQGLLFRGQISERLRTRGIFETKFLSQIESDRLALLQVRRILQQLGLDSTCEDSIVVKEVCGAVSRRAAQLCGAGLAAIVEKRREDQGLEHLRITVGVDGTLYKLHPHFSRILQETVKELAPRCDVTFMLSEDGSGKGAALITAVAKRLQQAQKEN

This assay has as its target Hexokinase HKDC1 (Homo sapiens) (UniProt Q2TB90). As to the kind of experiment: HKDC1 hexokinase inhibitors, confirmation, biochemical, single concentration (AID 504710). The note with it: recombinant HKDC1, G6PDH/diaphorase/resazurin fluorescence; at 20 µM; stronger effect = higher value. On the technique in general: The colour change of resazurin is a common sign of viable cells or microbes.
`CC(C)Nc1nnc(SCC(=O)Nc2ccc3c(c2)C(=O)c2ccccc2C3=O)s1`: the inhibition (usually the relative decrease from the control value, in per cent) was 53.5% (active). As for `O=C(NCCc1ccccc1)c1cnn2c(C(F)F)cc(C3CC3)nc12`, the figure is 59.8% (active). For `COc1cc(N=c2ssnc2Cl)cc(OC)c1OC` the value was -45.9%; for `O=c1c2ccccc2nc(/C=C/c2cccnc2)n1Cc1ccccc1`, 60.7% (active).

`CCc1c(C)c(C#N)c2nc3ccccc3n2c1NC`: the inhibition was -43.3%. For `CCC(c1ccccc1)C(CC)c1cc(O)c(O)c(O)c1` (configuration not stated) the value was 35.8% (active); for `COc1ccc2[nH]c3c4c(ccc3c2c1)C(=O)C=CC4=O`, 32.9% (active). Consider `O=C(NNC(=S)Nc1ccc(Cl)c(Cl)c1)c1ccccn1`, for which the inhibition was -74.1%.

For the molecule `O=C1C(Cl)=C(N2CCC(C(=O)O)CC2)C(=O)c2ccccc21`, the inhibition is 57.2% (active).

Consider `Nn1cnnc1N/N=C/c1cc(Br)cc(Br)c1O`, for which the inhibition is -31.9%.

`Cc1cc(Oc2ccc(C(C)(C)C)cc2)nc(N2CCOCC2)n1`: the inhibition was -37%.

Consider `CC(=O)N(C1=C(Cl)C(=O)c2ccccc2C1=O)C1CCCCC1`, for which the inhibition was 78.2% (active). Turning to `Cc1ccc(-n2c3nc(=O)[nH]c(=O)c-3cc3cc([N+](=O)[O-])ccc32)cc1`, the inhibition was 56.2% (active). For the molecule `Cc1ccc2cc(CCNC(=O)c3ccc(S(=O)(=O)N4CCCCC4)cc3)c(=O)[nH]c2c1`, the inhibition is 39.8% (active). For `CCOC(=O)c1ccc(NC2=CC(=O)C(=O)c3ccccc32)cc1` the value was 27.6% (active); for `CCc1ccc(S(=O)(=O)/N=C2/C=C(Sc3ncn[nH]3)C(=O)c3ccccc32)cc1`, 73% (active). For `CCOC(=O)C1=C(Cc2ccc(OC)cc2)C(=O)c2ccccc2C1=O` the value was 55.8% (active); for `O=C(O)CSc1cc(NS(=O)(=O)c2ccc(Cl)cc2)c2ccccc2c1O`, 45.6% (active); for `CC(OC(=O)c1cc(O)c2ccccc2c1O)C(=O)Nc1ccc(C(N)=O)cc1` (configuration not stated), 28.4% (active). For `COc1ccc(NC(=O)CSc2ccc(-c3cccnc3)nn2)c(OC)c1` the value was 38.8% (active); for `CC(C)c1nc2oc3c(NCC4CCCO4)ncnc3c2c2c1COC(C)(C)C2` (configuration not stated), 62.8% (active). Take `CCCCC(=O)NC(c1ccc(N(CC)CC)cc1)c1ccc2cccnc2c1O` (configuration not stated): the inhibition is -59.3%. As for `COc1ccc(/C=C/C(=O)NC(=S)NNC(=O)c2cnccn2)cc1`, the figure is -58.3%; as for `COC(=O)c1cc(C)nc2c1C(=O)C(=O)C=C2N1CCOCC1`, 65.8% (active); as for `O=S(=O)(c1ccc(NC(=S)NN=C(Cc2ccccc2)Cc2ccccc2)cc1)N1CCOCC1`, -43.9%. On to `COc1ccc(C2=NNC(=Nc3cc(S(=O)(=O)N(C)C)ccc3C)SC2)c(OC)c1`, for which the inhibition was -120%. As for `O=S(=O)(Nc1cc(Sc2ncn[nH]2)c(O)c2ccccc12)c1ccccc1`, the figure is 48.4% (active). For `O=C(CNC(=O)/C=C/c1ccco1)N=Nc1c(O)[nH]c2ccccc12` the value was 39% (active); for `COC1=CC(=O)C(OC)=C(OC)C1=O`, 71.9% (active); for `CCCc1nc2oc3c(OC)ncnc3c2c2c1COC(C)(C)C2`, 42.4% (active). As for `O=S(=O)(NC1c2cccc3cccc(c23)C1N1CCNCC1)c1ccccc1` (configuration not stated), the inhibition was -94.7%. For `S=C(NCc1ccccn1)NN=Cc1ccccn1` the value was -45.4%. `CCCc1nc2oc3c(NCC4CCCO4)ncnc3c2c2c1COC(C)(C)C2` (configuration not stated): the inhibition was 28.9% (active). As for `COc1ccc(-c2[nH]c(-c3ccc(SC)cc3)nc2SCC(=O)Nc2nccs2)cc1`, the inhibition is -36.1%. On to `CCOc1ccc(/C=C2/SC(=S)N(CCC(=O)Nc3ccc(C(=O)O)cc3)C2=O)cc1`, for which the inhibition was -41.5%. `Cc1[nH]c2ccccc2c1C1=CC(=O)C=CC1=O`: the inhibition is 52.9% (active).

Regarding `O=C(O)COc1ccc(/C=N/NC(=O)c2ccc(-c3csc(Nc4ccc(Cl)cc4)n3)cc2)cc1`, the inhibition is 24.2% (active).
